This excerpt belongs to a sample that is enriched for hits.
Pf Dd2 inh – inhibitors of Plasmodium falciparum Dd2 growth. P. falciparum Dd2 growth, SYBR Green, 72 h. Potency, µM (highest dose often 28.9 µM), actives largely listed as inhibitors. 120,000 compounds, 4.3% hits; active = well fitted inhibition curve with a large enough effect; also: nearly all actives have a fitted effect of over 65% in size
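Infected erythrocytes (Dd2, 0.3% parasitemia, 2.5% hematocrit final) are added to compound in RPMI-1640/Albumax II medium, grown 72 h at 37C in low oxygen, then lysed with saponin/Triton-X containing SYBR Green and read by fluorescence.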
Hits are given with their value; [ ] = remark or other dose.

Cc1cccc(N2CCN(C(=O)CN3CC4(CCCCC4)CC3=O)CC2)n1 was read as Pf Dd2 inh inactive.
`CCOc1ccccc1CN1CCNC(=O)C1CC(=O)N1CCCOCC1` (stereo not drawn) gave Pf Dd2 inh inactive.
For CCOC(=O)c1c(C)oc2nc(C)nc(N3CCN(c4cccc(C(F)(F)F)c4)CC3)c12 the results were Pf Dd2 inh 10µM.
`CCS(=O)(=O)Nc1ccc(C2(C(=O)NCc3ccccc3)CCCCC2)cc1` gave Pf Dd2 inh inactive.
COc1cc(N2C(=O)CSC23C(=O)N(Cc2ccc(C)cc2)c2ccccc23)cc(OC)c1OC (stereo not drawn) was read as Pf Dd2 inh inactive.
For C[C@@]12CO[C@@H](CNS(C)(=O)=O)O[C@@H]1CC[C@]1(C)[C@@H]2CC[C@@H](O)[C@H]1CC(=O)NCc1ccco1 the results were Pf Dd2 inh inactive.
Screening CCCN(CC1CCOC1)S(=O)(=O)c1cc(F)ccc1F (stereo not drawn) returned Pf Dd2 inh inactive.
For CCCCN(C)CCNC(=O)C1CCN(c2nc3ccc(CC)cc3s2)CC1 the results were Pf Dd2 inh 10µM.
COc1ccc(-c2cc(N3CCC(NC(=O)c4ccc(C#N)cc4)C3)n[nH]2)cc1 (stereo not drawn) was read as Pf Dd2 inh inactive.
`CC(C)c1ccc(C(=O)N2CC(C(=O)NC3CCCCC3)C3(CCOCC3)C2)cc1` (stereo not drawn) gave Pf Dd2 inh inactive.
`COc1ccc(C)cc1Nc1nc(N)c2cc(OC)c(OC)cc2n1` gave Pf Dd2 inh 2.82µM.
For O=C1CCN(C(=O)[C@@H](Cc2ccccc2)NS(=O)(=O)c2cccs2)CCOCCN1 the results were Pf Dd2 inh inactive.
For COc1ccc(-c2c3c(=O)n(C)c(=O)n(C)c3c3c(-c4cccc(C)c4)nc4ccccc4n23)cc1 the results were Pf Dd2 inh inactive.
Screening COc1ccc(CNC(=O)CCc2c(C)nc3cc(-c4ccc(OC)cc4OC)nn3c2C)cc1 returned Pf Dd2 inh 11µM.
CC1=C[C@@H](CNS(=O)(=O)c2cccc(C#N)c2)[C@H](C(C)C)C[C@H]1CC(=O)Nc1ccccn1 was read as Pf Dd2 inh inactive.
For CN(Cc1ccc(-c2ccccc2)cc1)Cc1ccnn1C the results were Pf Dd2 inh inactive.
For Cc1nn(-c2ccccc2)c(C)c1Cc1nc(C(C)C)no1 the results were Pf Dd2 inh inactive.
Screening COC[C@@H]1CN(C(=O)c2ccc3ccccc3n2)C[C@H]1c1nc(C)no1 returned Pf Dd2 inh inactive.
c1ccc(CN2CCc3c(sc4ncnc(N5CCOCC5)c34)C2)cc1 was read as Pf Dd2 inh 7.9µM.
Screening CS(=O)(=O)NC1CCN(c2nc(-c3cccnc3)nc3c2CNC3)CC1 returned Pf Dd2 inh inactive.
Screening O=C(O)c1cc(-c2ccccc2CO)cc(S(=O)(=O)N2CCCCCC2)c1 returned Pf Dd2 inh inactive.
Screening O=C(N1CCOCC1)N1CCn2c(nnc2C2CCNCC2)C1 returned Pf Dd2 inh inactive.
For COc1cccc(NC(=O)C2CCCN(S(=O)(=O)c3c(C)nn(C)c3C)C2)c1 (stereo not drawn) the results were Pf Dd2 inh inactive.
COC(=O)[C@@H]1Cc2ncn(Cc3ccc(OC)cc3)c2CN1C(=O)c1ccc(C#N)cc1 was read as Pf Dd2 inh inactive.
COC[C@@H]1CN(S(=O)(=O)c2cccc(C)c2)C[C@H]1C(N)=O was read as Pf Dd2 inh inactive.
`COc1ccc(C)cc1Nc1nc(-c2cccc(Cl)c2)c2c(n1)-c1ccccc1OC2` gave Pf Dd2 inh inactive[0.594 µM].
For O=C(C1CCC1)N1CCC(N(C(=O)C2CC2)C2CCOCC2)CC1 the results were Pf Dd2 inh inactive.
`CCc1ccc(N2CC(c3noc(-c4ccc(OC)c(F)c4)n3)CC2=O)cc1` (stereo not drawn) gave Pf Dd2 inh inactive.
For Cc1ccc(-n2ncc(C(=O)NC3CCCC3)c2C2CCN(C(=O)OC(C)(C)C)CC2)c(C)c1 the results were Pf Dd2 inh 10µM.
`CCOc1ccc(NC(=O)C2CCN(S(=O)(=O)c3c(C)noc3/C=C/c3c(C)cc(C)cc3C)CC2)cc1` gave Pf Dd2 inh inactive.
Cc1ccc(-n2ncc(C(=O)NCCCN3CCN(C)CC3)c2C2CCN(C(=O)OC(C)(C)C)CC2)cc1 was read as Pf Dd2 inh inactive.
Screening CCc1cccc(NC(=O)CN2C(=O)CN=C(c3ccccc3F)c3cc(Cl)ccc32)c1 returned Pf Dd2 inh inactive.
`Cc1ccccc1-c1cnc2[nH]cc(CC(=O)NC(C)C)c2c1` gave Pf Dd2 inh inactive.
For c1ccc(-c2ccc3ncc(Nc4cnccn4)n3n2)cc1 the results were Pf Dd2 inh inactive.
`COc1ccc(C(=O)N2CCC(n3cc(-c4nc(C(C)C)no4)nn3)C2)cc1` (stereo not drawn) gave Pf Dd2 inh inactive.
For Cn1cccc1C(=O)NCC1(C)CCOCC1 the results were Pf Dd2 inh inactive.
`COc1ccc(-c2nc(CSc3nncn4c3cc3occc34)c(C)o2)cc1` gave Pf Dd2 inh 10µM.
CCNC(=O)N1CCCCCNC(=O)CC1c1ccccc1 (stereo not drawn) was read as Pf Dd2 inh inactive.
COc1ccc(-c2cc(N3CCCC(NC(=O)c4cccn4C)C3)n[nH]2)cc1 (stereo not drawn) was read as Pf Dd2 inh inactive.

High-throughput results deposited in PubChem BioAssay by National Center for Advancing Translational Sciences (NCATS).
